The record followed here is PubChem BioAssay.

Active and inactive are the calls of the source.

The target of test [1] is Albumin (Bos taurus) (UniProt P02769). In words: bovine serum albumin binders on microarray, profiling panel, artefact control for SMM control protein annotation, biochemical, small-molecule microarray, Alexa647 label, 635/667 nm fluorescence (AID 1118).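 Also: score merges 667 nm emission intensity and signal-to-noise per printed compound spot.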 Conditions: BSA-A647 binding, fluorescence 635 nm, higher = more signal.
Chain of Albumin (Bos taurus) (P02769 whole entry, looked up): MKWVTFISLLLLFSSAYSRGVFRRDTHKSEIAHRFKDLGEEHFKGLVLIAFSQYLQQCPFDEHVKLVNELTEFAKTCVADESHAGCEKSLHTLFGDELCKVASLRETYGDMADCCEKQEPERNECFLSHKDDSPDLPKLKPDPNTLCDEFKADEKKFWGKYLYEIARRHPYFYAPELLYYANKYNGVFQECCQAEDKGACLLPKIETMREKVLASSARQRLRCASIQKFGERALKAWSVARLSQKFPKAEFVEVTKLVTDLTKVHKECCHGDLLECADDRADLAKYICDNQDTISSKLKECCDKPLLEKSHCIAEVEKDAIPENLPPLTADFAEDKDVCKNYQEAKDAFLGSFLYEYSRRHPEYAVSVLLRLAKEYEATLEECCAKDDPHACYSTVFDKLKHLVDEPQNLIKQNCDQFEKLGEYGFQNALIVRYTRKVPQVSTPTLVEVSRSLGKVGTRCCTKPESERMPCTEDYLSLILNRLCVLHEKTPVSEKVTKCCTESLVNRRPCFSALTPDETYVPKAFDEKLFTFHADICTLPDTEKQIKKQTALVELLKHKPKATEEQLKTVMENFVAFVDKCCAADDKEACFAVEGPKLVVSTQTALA
Test [2] can be described thus: small-molecule microarray binders of probe aXIP, primary screen, biochemical, NeuroSMM set, 635/667 nm fluorescence (AID 1119).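 Also: probe is the protein aXip251-270 applied at 1 µg/mL to compound-printed slides; binding of probe to printed compounds measured as 667 nm fluorescence plus signal to noise.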 Conditions: higher = more signal, called active from +8 up or from −8 down.
The nature of test [3]: small-molecule binders of probe aNOTCH3, primary screen, biochemical, small-molecule microarray, 635/667 nm fluorescence (AID 1120).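 Also: probe is a biotin-tagged antibody raised against NOTCH3 rather than NOTCH3 protein; score merges spot fluorescence near 667 nm with spot signal to noise.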 Conditions: higher = more signal.
Test [4] can be described thus: small-molecule binders of probe aNOTCH2, primary screen, biochemical, small-molecule microarray, 635/667 nm fluorescence (AID 1121).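 Also: score merges feature fluorescence read at 667 nm with its signal to noise.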 Conditions: higher = more signal.
For test [5], the target named is Carbonic anhydrase 2 (Homo sapiens) (UniProt P00918). In words: CAII small-molecule binders, profiling panel, biochemical, small-molecule microarray, Alexa647-labelled CAII (AID 1122). Conditions: CAII-A647 binding fluorescence, higher = more signal.
Test [6] is described as follows: COS7 lysate on small-molecule microarray, probe aHis, 635 nm (AID 1123).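 Also: z-score combines 667nm fluorescence intensity with signal-to-noise per printed compound spot.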 Conditions: COS7 cell lysate, fluorescence, higher = more signal.
Test [7] can be described thus: compound binding in COS7 lysate, probe aLAP1, primary screen, cell lysate, small-molecule microarray (AID 1124).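 Also: lysate comes from COS7 cells expressing LAP1 and is applied at 0.3 µg/mL; score merges spot fluorescence near 667 nm with signal-to-noise over triplicate slides.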 Conditions: probe aLAP1, fluorescence, higher = more signal.
Test [8] relates to Sam68 (KHDRBS1). The experiment in a line: Sam68 small-molecule binders, primary screen, biochemical, small-molecule microarray, 635 nm fluorescence (AID 1125).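 Also: score merges 667 nm channel intensity with signal to noise over triplicate slides.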 Conditions: small-molecule microarray binding, higher = more signal.
Test [9] has as its system Chordin-like protein 2 (CHRDL2). The experiment in a line: CHRDL2 small-molecule binders, primary screen, biochemical, small-molecule microarray, 635 nm fluorescence (AID 1126).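 Also: printed compound slides probed with Chrdl2 protein at 4 µg/mL for 1 h at 4 C; score merges 667 nm emission intensity with signal to noise over three replicate slides.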 Conditions: small-molecule microarray binding, fluorescence 635 nm; higher = more signal.
In test [10] the target is Concanavalin-A (Canavalia ensiformis) (UniProt P02866). The experiment in a line: ConA small-molecule binders, primary screen, artefact control for SMM control protein annotation, biochemical, small-molecule microarray, Alexa647 label, 635 nm (AID 1127).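 Also: z combines 667 nm emission intensity with signal-to-noise across three replicate slides.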 Conditions: ConA-A647 binding fluorescence, higher = more signal.
Chain of Concanavalin-A (Canavalia ensiformis) (P02866 whole entry, looked up): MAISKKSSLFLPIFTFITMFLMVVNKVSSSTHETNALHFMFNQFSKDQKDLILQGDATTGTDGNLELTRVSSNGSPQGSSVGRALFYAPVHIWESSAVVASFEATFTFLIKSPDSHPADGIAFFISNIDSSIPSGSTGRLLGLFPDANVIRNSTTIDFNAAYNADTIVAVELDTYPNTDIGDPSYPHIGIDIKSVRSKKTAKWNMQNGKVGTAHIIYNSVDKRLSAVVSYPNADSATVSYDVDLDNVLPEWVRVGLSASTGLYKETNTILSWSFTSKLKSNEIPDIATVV
The nature of test [11]: anti-His antibody binders, primary screen, artefact control for SMM control protein annotation, biochemical, small-molecule microarray, 635 nm fluorescence (AID 1128).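 Also: score merges feature fluorescence with signal-to-noise for each printed compound spot.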 Conditions: anti-His Alexa647 antibody binding, higher = more signal.
For test [12], the system named is Human papillomavirus type 1a E7 protein (residues 1-88). The experiment in a line: HPV1a E7 small-molecule binders, primary screen, biochemical, small-molecule microarray, residues 1-88, 635 nm (AID 1129). Conditions: small-molecule microarray binding, fluorescence 635 nm; higher = more signal.
The target in test [13] is Focal adhesion kinase 1 (Homo sapiens) (UniProt Q05397). The experiment in a line: small-molecule microarray binders of FAK, primary screen, biochemical, 635/667 nm fluorescence, BSA, DTT (AID 1130).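 Also: composite of spot emission at 667 nm and signal to noise over triplicate slides.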 Conditions: PTK2 binding, 635 nm fluorescence, higher = more signal.
Chain of Focal adhesion kinase 1 (Homo sapiens) (Q05397 whole entry, looked up): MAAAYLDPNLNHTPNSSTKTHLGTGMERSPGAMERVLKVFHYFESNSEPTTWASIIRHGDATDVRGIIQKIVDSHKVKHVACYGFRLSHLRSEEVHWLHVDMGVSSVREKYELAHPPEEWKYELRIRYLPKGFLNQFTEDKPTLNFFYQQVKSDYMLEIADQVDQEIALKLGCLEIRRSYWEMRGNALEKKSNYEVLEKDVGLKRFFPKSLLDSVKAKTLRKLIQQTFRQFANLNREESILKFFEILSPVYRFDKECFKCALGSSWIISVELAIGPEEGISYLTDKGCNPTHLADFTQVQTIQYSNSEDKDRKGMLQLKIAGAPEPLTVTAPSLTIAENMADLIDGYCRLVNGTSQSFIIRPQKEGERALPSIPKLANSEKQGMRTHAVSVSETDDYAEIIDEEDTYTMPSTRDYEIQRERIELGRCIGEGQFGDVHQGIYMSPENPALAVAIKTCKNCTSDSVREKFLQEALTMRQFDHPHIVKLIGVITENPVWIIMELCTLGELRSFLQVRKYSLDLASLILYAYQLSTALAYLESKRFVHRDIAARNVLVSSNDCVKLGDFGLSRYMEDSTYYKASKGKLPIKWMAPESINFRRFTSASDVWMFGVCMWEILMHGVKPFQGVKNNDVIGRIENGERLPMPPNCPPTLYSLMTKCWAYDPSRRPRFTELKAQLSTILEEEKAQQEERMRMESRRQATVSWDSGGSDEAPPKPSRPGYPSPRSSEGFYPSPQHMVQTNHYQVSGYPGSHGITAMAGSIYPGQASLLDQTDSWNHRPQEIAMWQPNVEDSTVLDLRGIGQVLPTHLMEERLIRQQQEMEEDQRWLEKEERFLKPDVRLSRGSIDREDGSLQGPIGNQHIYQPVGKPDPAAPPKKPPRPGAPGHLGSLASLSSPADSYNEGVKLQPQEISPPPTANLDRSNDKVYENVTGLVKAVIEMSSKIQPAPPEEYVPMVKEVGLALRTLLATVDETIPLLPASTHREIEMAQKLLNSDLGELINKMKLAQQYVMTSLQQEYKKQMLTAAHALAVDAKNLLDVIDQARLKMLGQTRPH
Test [14] concerns Fibrinogen (Alexa647-labelled). In words: fibrinogen binders on compound microarrays, profiling panel, artefact control for SMM control-protein annotation, biochemical, small-molecule microarray, 635/667 nm fluorescence (AID 1131).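 Also: z-score merges 667 nm fluorescence with per-spot signal-to-noise over triplicate slides.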 Conditions: fibrinogen-A647 binding fluorescence, higher = more signal.
For test [15], the target named is Follistatin (Homo sapiens) (UniProt P19883). The experiment in a line: follistatin binders on small-molecule microarrays, primary screen, biochemical, small-molecule microarray, 635/667 nm fluorescence (AID 1132). Conditions: FST binding, 635 nm fluorescence, higher = more signal.
Chain of Follistatin (Homo sapiens) (P19883 whole entry, looked up): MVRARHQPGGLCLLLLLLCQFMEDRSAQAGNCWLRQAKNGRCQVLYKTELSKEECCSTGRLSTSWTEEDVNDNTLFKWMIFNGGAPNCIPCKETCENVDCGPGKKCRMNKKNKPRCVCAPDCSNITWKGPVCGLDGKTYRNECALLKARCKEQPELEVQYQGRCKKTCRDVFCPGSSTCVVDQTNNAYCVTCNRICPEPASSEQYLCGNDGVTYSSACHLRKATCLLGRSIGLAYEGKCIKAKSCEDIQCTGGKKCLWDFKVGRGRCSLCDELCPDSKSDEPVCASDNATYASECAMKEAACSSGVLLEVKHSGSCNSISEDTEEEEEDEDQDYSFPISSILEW
The target of test [16] is Fibroblast growth factor 2 (Homo sapiens) (UniProt P09038). The experiment in a line: FGF2 binders on small-molecule microarrays, primary screen, biochemical, small-molecule microarray, 635/667 nm fluorescence (AID 1133). Conditions: small-molecule microarray binding, FGF2, fluorescence 635/667; higher = more signal.
Chain of Fibroblast growth factor 2 (Homo sapiens) (P09038 whole entry, looked up): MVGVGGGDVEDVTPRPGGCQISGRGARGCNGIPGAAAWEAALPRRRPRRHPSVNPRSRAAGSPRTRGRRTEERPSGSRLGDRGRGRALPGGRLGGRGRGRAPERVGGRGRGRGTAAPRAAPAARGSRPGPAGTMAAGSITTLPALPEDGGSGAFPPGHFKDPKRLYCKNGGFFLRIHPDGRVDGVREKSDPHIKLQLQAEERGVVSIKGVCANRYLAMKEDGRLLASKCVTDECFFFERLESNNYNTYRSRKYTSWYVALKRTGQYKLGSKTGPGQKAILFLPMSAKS
A short description of test [17]: mitochondrial membrane potential change in A549 cells, profiling panel, cell-based, JC-1 fluorescence, basal, 24 h, 100 nL (AID 1138).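 Also: A549 lung adenocarcinoma cells under basal conditions with no added stimulus; test concentration not given here.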 Conditions: higher = more signal.
For test [18], the system named is Lefty1. The experiment in a line: Lefty1 binders on small-molecule microarrays, primary screen, biochemical, small-molecule microarray, 635/667 nm fluorescence (AID 1139). Conditions: small-molecule microarray binding, fluorescence 635/667; higher = more signal.
Test [19] has as its system wheat germ agglutinin (Triticum aestivum), Alexa647-labelled. The experiment in a line: wheat germ agglutinin binders on compound microarrays, profiling panel, artefact control for SMM control-protein annotation, biochemical, small-molecule microarray, 635/667 nm fluorescence (AID 1140).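 Also: score merges 667 nm feature emission with signal to noise over triplicate slides.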 Conditions: WGA-A647 binding, 635 nm fluorescence, higher = more signal.
Test [20] has as its target Luciferin 4-monooxygenase (Photinus pyralis) (UniProt P08659). The experiment in a line: firefly luciferase enzyme inhibitors, primary screen, biochemical, luminescence, purified enzyme, 2006 set (AID 1141).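 Also: cell-free assay with purified firefly luciferase at 100 ng per well in PBS; test concentration not given here.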 Conditions: SteadyGlo luminescence, 30 min, higher = more signal, called active from +8 up or from −8 down.

Chain of Luciferin 4-monooxygenase (Photinus pyralis) (P08659 whole entry, looked up): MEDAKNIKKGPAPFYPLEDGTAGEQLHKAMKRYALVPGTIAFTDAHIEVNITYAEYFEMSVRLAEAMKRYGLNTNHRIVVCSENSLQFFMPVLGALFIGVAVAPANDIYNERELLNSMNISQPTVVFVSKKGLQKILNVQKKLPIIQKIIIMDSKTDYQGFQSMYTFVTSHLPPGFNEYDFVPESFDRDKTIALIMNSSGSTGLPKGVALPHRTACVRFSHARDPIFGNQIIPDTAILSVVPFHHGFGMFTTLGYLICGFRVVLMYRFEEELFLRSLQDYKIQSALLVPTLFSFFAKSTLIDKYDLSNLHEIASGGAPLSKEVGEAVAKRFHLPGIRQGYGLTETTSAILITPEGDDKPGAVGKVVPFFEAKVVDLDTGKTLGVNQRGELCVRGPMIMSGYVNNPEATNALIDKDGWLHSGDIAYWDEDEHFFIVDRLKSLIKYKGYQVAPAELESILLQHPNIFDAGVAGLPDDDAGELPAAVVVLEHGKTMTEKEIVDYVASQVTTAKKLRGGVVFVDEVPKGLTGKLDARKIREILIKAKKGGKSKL

Consider `CCCCC(O)C1C=CC2C(=O)N(C)C(=O)C2N1N1CCCCC1` (stereo not given), for which the composite z-score was 0.843 in [1]; 0.291 in test [3]; 0.0675 in [4]; 0.821 in test [5]; 2.45 in [6]; 0.536 in test [7]. The composite z-score in test [8] turned out to be 0.952; in test [9] it was 0.372; in test [10], 0.0635; in [11] it was 1.69; in test [12], 0.678; in test [13] it was 0.367. Besides, the composite z-score in test [14] is 1.03; in [15], 0.971; in [16] it was -0.331; in [18], 0.412; in test [19], 1.19. In addition, the composite Z-score in test [2] was 0.257 (inactive). Moreover, the values for the z-score in test [17] and in test [20] were -0.0954 and 0.452 (inactive), respectively.
Regarding `O=C1[C@H]2C=C(I)[C@H](C[C@@H]2OCCCCO)[C@@]12CO2`, the composite z-score was -1.17 in [1]; -0.0057 in [3]; -0.061 in test [4]; 0.758 in test [5]; 0.141 in [6]; 0.489 in test [7]. In addition, the composite z-score in test [8] was 0.579; in test [9] it was -0.11; in test [10] it was -0.0969; in test [11], -0.276; in [12] it was 0.0789; in test [13] it was 0.465. Further, the composite z-score is -0.327 in [14]; 0.167 in test [15]; -0.0868 in [16]; 0.115 in [18]; -0.428 in test [19]. In test [2], the composite Z-score was 0.32 (inactive). In addition, the z-score in test [17] is -0.106; in test [20] it was 0.291 (inactive).
Consider `[N-]=[N+]=NCc1ccccc1[C@@H]1OC(c2ccc(OCCCO)cc2)=N[C@]1(CCS(=O)(=O)c1ccccc1)C(N)=O`, for which the composite z-score was found to be 0.0943 in test [1]; 0.369 in [3]; 0.0703 in test [4]; 0.637 in test [5]; 3.29 in test [6]; 0.247 in test [7]. The composite z-score in test [8] came out at 1.28; in [9], 1.1; in test [10], 0.971; in [11] it was 3.49; in test [12], 1.27; in [13], 1.21. The composite z-score in [14] is 0.973; in test [15], 1.44; in [16] it was 1.83; in test [18] it was 0.616; in test [19], 1.09. Also, in test [2], the composite Z-score was 0.466 (inactive). Moreover, the z-score in test [17] was -0.528; in test [20], -2.98 (inactive).
In the case of `C=C(CCCC)/C(=C/C[C@@H](OC(C)=O)c1ccccc1OCCO)c1cc(C(=O)OC)ccc1OC`, the composite z-score in test [1] is 0.056; in test [3], -0.0947; in test [4], -0.103; in [5] it was 0.402; in test [6] it was 0.0769; in [7] it was 0.0978. Also, the composite z-score in test [8] is 0.166; in test [9], -0.354; in [10] it was -0.544; in test [11], -0.9; in test [12], -0.2; in test [13], -0.0448. For the same compound, the composite z-score in test [14] was determined as 0.259; in test [15], 0.35; in test [16], 0.16; in test [18], 0.384; in test [19] it was 0.0424. Also, the composite Z-score in [2] is -0.737 (inactive). The z-score in test [17] is 2.6; in test [20], -2.02 (inactive).
Regarding `[N-]=[N+]=Nc1ccccc1C[C@]1(C(=O)NCC(O)CO)N=C(c2ccc(OCCCO)cc2)O[C@H]1c1ccccc1` (stereo not given in full), the composite z-score in test [1] was 0.927; in test [3] it was 0.298; in test [4] it was -0.14; in test [5], 0.629; in test [6], 2.83; in test [7], 0.132. The composite z-score in test [8] is 1.09; in test [9], -1.5; in test [10], 0.197; in [11], 1.91; in test [12] it was 1.03; in test [13], 0.0141. For the same compound, the composite z-score in [14] is 0.942; in test [15], 0.497; in [16], -0.839; in test [18], -0.492; in test [19], 0.606. For the same compound, the composite Z-score in test [2] was 0.102 (inactive). For the same compound, the z-score in [17] was 0.0609; in test [20], -1.78 (inactive).
